High-throughput results as filed in PubChem BioAssay.
Cycloheximide cs: counter-screen for Shiga toxin inhibitors: cycloheximide protein synthesis inhibition | cell reporter, cycloheximide protein synthesis inhibition counterscreen | max response, % | hit rate 12% among 300,000; in the data active = max response mostly above about 13%, no sharp cut-off; inactive = mostly below about 14%; note: read at 38.3 µM for the half of the compounds with a filed dose; 0% is about no effect
NS1 inh: influenza NS1 inhibition | Potency, µM (doses to about 46.1 µM), without a hit: at the top dose activity, positive = more growth | hit rate 0.4% among 270,000; calls by dose curve; note: potency is the fitted concentration of half-maximal effect; actives are rising curves; nearly all actives have a fitted effect of over 50% in size
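In this qHTS, NS1 from influenza A is expressed in budding yeast, where it slows growth. Cells are switched from glucose to 2% galactose medium (pH 6.0, -URA), treated with compound, and growth recovery is read at OD600.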
AmpC no deterg: blocks E. coli AmpC beta-lactamase in detergent-free assay. P00811. AmpC nitrocefin hydrolysis, absorbance 480 nm, 0.0001% Triton. Potency, µM (doses to about 57.1 µM), without a hit: at the top dose activity change, negative = inhibition, actives largely listed as inhibitors. hit rate 0.52% among 330,000;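 note: potency is the fitted concentration of half-maximal effect; plate controls were no compound for no effect and no enzyme for full effect; nearly all actives have a fitted effect of over 20% in size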
Target sequence (P00811 whole entry, looked up): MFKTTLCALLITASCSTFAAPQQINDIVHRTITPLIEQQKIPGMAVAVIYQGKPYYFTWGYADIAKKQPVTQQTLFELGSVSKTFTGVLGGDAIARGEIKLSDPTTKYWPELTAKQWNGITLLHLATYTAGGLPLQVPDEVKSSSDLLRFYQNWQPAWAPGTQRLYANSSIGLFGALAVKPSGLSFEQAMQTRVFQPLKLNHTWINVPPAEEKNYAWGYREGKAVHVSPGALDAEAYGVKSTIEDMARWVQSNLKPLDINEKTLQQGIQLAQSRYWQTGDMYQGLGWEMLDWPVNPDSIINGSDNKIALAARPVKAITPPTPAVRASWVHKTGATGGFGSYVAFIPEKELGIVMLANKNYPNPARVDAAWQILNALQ
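AmpC (5.3 nM in the dispensed reagent) in 20 mM phosphate pH 7.0 with 0.01% (detergent screen) or 0.0001% Triton X-100 was preincubated with compounds for 15 min at room temperature. Nitrocefin was then added from an 800 uM solution, and hydrolysis was followed at 480 nm.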
Shiga inhibitor: Shiga toxin inhibition; Vero cells, Shiga toxin protein synthesis inhibition reporter; inhibition, % at 38.7 µM; hit rate 9.2% among 290,000; AID 2315; in the data active = inhibition mostly above about 28%, no sharp cut-off; inactive = mostly below about 43%; note: 0% is about no effect
AmpC detergent: AmpC beta-lactamase inhibition with detergent present; P00811; AmpC hydrolysis of nitrocefin, absorbance 480 nm, 0.01% Triton; Potency, µM (titrated, usually from 114 µM), inactives show top-dose activity change, negative = inhibition, most hits filed as inhibitors; hit rate 0.041% among 370,000; AID 485294;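 note: potency is the fitted concentration of half-maximal effect; 0% = no-compound wells and -100% = no-enzyme wells; nearly all actives have a fitted effect of over 25% in size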
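20 mM phosphate pH 7.0 + 0.01% (detergent screen) or 0.0001% Triton X-100; 5.3 nM AmpC reagent; cpd preinc 15 min RT; nitrocefin (800 uM stock) to start; A480 q20 s × 4 min; Activity was normalised to no-enzyme and no-compound control wells.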
* marks the source's active call; other numbers are inactive results; ? = inconclusive; · = no result shown; + = active, no number. Shown is part of a subset that was picked to be rich in hits. Unless noted, calls come from the whole dose curve; as a rule, active = well fitted curve in the direction sought with a large enough effect; inconclusive = small, poorly fitted or top-dose-only effect, or another doubt; inactive = no such curve, though single readings can be large; an effect the other way counts as inactive or inconclusive.

SMILES | Cycloheximide cs | NS1 inh | AmpC no deterg | Shiga inhibitor | AmpC detergent
COc1ccccc1C(=O)Nc1ccc(NC(=O)c2ccco2)cn1 | 28* | -54% | -21% | 90* | -12%
CC(=O)Nc1ccc(Nc2ncnc3c2cnn3-c2cccc(C)c2)cc1 | 33* | -7% | 16% | 55* | -3%
C=CC1=C(C(=O)O)N2C(=O)[C@@H](NC(=O)C(N=O)c3csc(N)n3)[C@H]2SC1 (stereo partly drawn) | 3 | · | · | -4 | ·
CCCc1nc2ccccc2n1CCOc1ccccc1 | 1 | -64% | 20% | -16 | 0%
CCOC(=O)c1c(C)n(-c2ccccc2)c2ccc(OC(=O)c3ccccc3Cl)cc12 | · | · | · | · | 6%
Cc1cccc(N(C)C(=S)Oc2ccc3ccccc3c2)c1 | 28* | -8% | 3% | 49* | -1%
CC(=O)Oc1ccc(-c2csc(Nc3cccc(C)n3)n2)cc1 | 45* | 2% | -26% | 91* | -10%
CCOC(=O)C1(CCc2ccccc2)CCN(C(=O)CCc2cnn(C)c2)CC1 | -1 | -9% | 133% | 16 | -1%
CCOCCCNC(=O)C1CCN(c2nn3cc(-c4ccc(F)cc4)nc3s2)CC1 | · | · | · | · | 12%
CC(C)CCCN1C(N(C)C)=NC[C@@H]1Cc1ccccc1 | · | · | 30% | · | 0%
CC(=O)Nc1nnc(SCc2ccc(F)cc2)s1 | 39* | -13% | -26% | 23 | 0%
N#C/C(=C\c1ccc(Cl)cc1)c1nc(-c2cc3ccccc3oc2=O)cs1 | · | · | · | · | 6%
c1coc(CNc2nc(-c3ccncc3)cs2)c1 | 36* | -9% | -19% | 72* | -7%
COc1ccc(C)cc1NCc1cc(=O)oc2cc(-c3ccccc3)c(O)cc12 | 11 | 19% | 3.5µM* | 26 | -5%
O=C(Cc1cc(=O)[nH][nH]1)N/N=C/c1cccc2ccccc12 | 11 | · | 61% | 27 | 10%
CCn1c(C)nc2cc(C(=O)N/N=C(\C)c3ccccc3O)ccc21 | 31* | · | -10% | 85* | 9%
Cc1ccccc1C(=O)NC(C(=O)Nc1nc2c(s1)CCCC2)C(C)C (stereo not drawn) | 17* | ? | -4% | 31* | -13%
CCC(N=c1cc(-c2ccc(OC)cc2)oc2ccc(C)cc12)C(=O)O (stereo not drawn) | 82* | -11% | 10% | 77* | -18%
COc1ccc2c(C)c(Cl)c(=O)oc2c1 | -2 | -1% | -8% | 2 | -15%
O=C(NCc1ccccc1Cl)c1cnc2sc(N3CCCCC3)nn2c1=O | · | · | · | · | -5%
Cc1ccc2oc(-c3ccc(Cl)c(NC(=O)c4ccc(OC(C)C)cc4)c3)nc2c1 | · | · | · | · | 7%
COc1ccc(CCN2CC(C(=O)N(C)Cc3ccccc3OC)CCC2=O)cc1 (stereo not drawn) | 7 | -21% | 111% | -14 | 1%
C/C(=N/NS(=O)(=O)c1ccc(Cl)cc1)c1cccc(NC(=O)c2ccc(Cl)cc2Cl)c1 | 33* | 28% | -36% | 84* | 7%
Cc1ccccc1-c1nsc(SCC(=O)Nc2ccc3c(c2)OCO3)n1 | 33* | 3% | -11% | 35 | -3%
Oc1ccc(C[C@H]2CNCCN2CCCCC2CCCCC2)cc1 | · | · | 60% | · | -14%
SMILES | Cycloheximide cs | NS1 inh | AmpC no deterg | Shiga inhibitor | AmpC detergent
Cc1cc(C)cc(-n2ccn(Cc3ccccc3C)c(=O)c2=O)c1 | · | · | · | · | -1%
CC1=NOC(=O)/C1=C\c1ccc(-c2ccccc2Br)o1 | -7 | · | -48% | -9 | -15%
NCCc1c[nH]c2ccc(O)cc12 | 42* | · | · | -13 | ·
COc1cc(C(=O)Nc2ccc(-c3nc4ccccc4o3)c(O)c2)cc(OC)c1OC | · | · | · | · | -8%
Cc1ccc(-c2ccc(=O)n(CCC(=O)N3CCN(c4cccc(C)c4)C(C)C3)n2)cc1 (stereo not drawn) | -4 | -4% | 194% | -4 | 7%
Cc1ccc(-c2nc(C)c(CCNS(=O)(=O)c3ccc(F)c(C(F)(F)F)c3)s2)cc1 | · | · | · | · | 1%
CCC1Oc2ccc(C)cc2N(CC(=O)N2CCOCC2)C1=O (stereo not drawn) | -5 | 4% | -1% | 18 | 1%
O=C(/C=C/c1cccc(Cl)c1)NCc1ccncc1 | 1 | 4% | -12% | -8 | -3%
CN(C)c1ccc(CNC(=O)c2ccc3nc(CCc4ccccc4)oc3c2)cc1 | · | · | · | · | 1%
S=c1[nH]c2ccccc2o1 | 13* | 1% | -15% | 83* | -6%
CC(C)(C)c1ccc(NC(=O)COC(=O)c2ccc([N+](=O)[O-])s2)cc1 | 14* | -86% | -14% | 63 | -10%
CC(C)(C)NC(=O)Cn1nnc(-c2cccs2)n1 | 31* | -7% | 2% | 30* | ?
COc1ccc2cc3cc(C(=O)N4CCCCCC4)oc3nc2c1 | 41* | -15% | 9% | 72* | -8%
CC(C)(C)c1ccc(C(=O)NC(=S)NCC2CCCO2)cc1 (stereo not drawn) | 17* | -1% | -12% | 148* | 2%
CSc1ncccc1C(=O)Nc1nc2ccc(Oc3ccccc3)cc2s1 | 15* | ? | -39% | 56* | 0%
Cc1n[nH]c(=O)nc1N/N=C/c1ccc(O)c([N+](=O)[O-])c1 | 14 | 2% | -13% | -3 | ?
CC(=O)Oc1ccccc1/C=C/c1ccc2ccccc2[n+]1C | 43* | -17% | -1% | 107* | -5%
O=C(NCCC(=O)N1CCCCC1)c1ccc(Br)cc1 | 56* | 0% | -4% | 88* | -1%
CCOC(=O)Cn1cnc2c(cnn2-c2ccccc2)c1=O | 21* | 2% | -11% | 42 | -4%
Cc1ccc(C(=O)OCC(=O)NNC(=O)c2cccs2)c(O)c1 | · | · | -10% | · | -22%
O=[N+]([O-])c1ccc(C23CC4CC(CC(O)(C4)C2)C3)cc1 | 39* | -9% | -6% | 63* | 2%
O=C(C/C=N/OCc1c(Cl)cccc1Cl)c1ccccc1 | 37* | -11% | -44% | 48 | 3%
COc1ccccc1OCc1ccc(C(=O)Nc2ccccc2F)cc1 | 6.7* | 4% | -35% | 47* | -2%
Cc1cc2oc(=O)cc(C)c2c2occ(-c3ccc(Cl)cc3)c12 | · | · | · | · | 6%
O=C(Nc1cccc(Cl)c1)C1CCN(S(=O)(=O)Cc2ccccc2)CC1 | · | · | · | · | -2%
SMILES | Cycloheximide cs | NS1 inh | AmpC no deterg | Shiga inhibitor | AmpC detergent
CCOC(=O)c1cnc(N2CCN(c3ccc(C)cc3C)CC2)c2ccccc12 | · | · | · | · | 17%
Cc1ccc(CNC(=O)CN2C(=O)COc3ccc(S(=O)(=O)N4CCCCC4)cc32)o1 | 9 | 3% | -19% | 10 | -5%
Cn1cc([N+](=O)[O-])c(C(=O)Nc2ccn(C34CC5CC(CC(C5)C3)C4)n2)n1 | 15* | -7% | 17% | 2 | -2%
Cc1ccccc1NC(=O)c1ccc2c(c1)OCCO2 | 18* | 1% | -11% | 137* | ?
COc1ccc(N2C(=O)CS(=O)(=O)C23C(=O)N(Cc2ccc(F)cc2)c2ccc(C)cc23)cc1 (stereo not drawn) | · | · | · | · | 22%
CCOc1ccc(C(=O)c2nc3c(n2O)CCCC3)cc1 | 23* | -7% | -12% | 30 | ?
FC(F)(F)c1ccc(-n2ccnc2)nc1 | -3 | 2% | -3% | -14 | -15%
COc1ccccc1CNc1nc(=S)[nH]c2cc(OC)c(OC)cc12 | 23* | 10% | 38% | 48* | -4%
O=C(CSc1ncccn1)N/N=C/c1ccc(OC2CSC2)cc1 | 12 | · | -40% | 24 | -4%
